Screening data (PubChem BioAssay)
Chronic BCR inh = inhibitors of chronic active B-cell receptor signaling; ABC-DLBCL IkBa-CBG/CBR reporter, luminescence ratio, 4 h; Potency, µM (highest dose often 46.1 µM), inactives show top-dose activity change, negative = inhibition, most hits filed as inhibitors; 340,000 compounds, 0.05% hits; AID 493014; active = well fitted inhibition curve with a large enough effect in the signal ratio, with a control signal flat, not every such curve was filed as active; inconclusive = small, poorly fitted or top-dose-only effect, or effect the other way, or a change in a side signal; the % refers to the signal ratio;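 note: plate controls were basal doxycycline-induced cells for no effect and cells given 10 µM MG132 for full effect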
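Cell line TMD8 (human ABC DLBCL), stably expressing tet-inducible CBG68-IkBa fusion and CBR; IMDM/0.5% FBS; cpd up to 46 uM; dox induction, 4 h, 37C/5% CO2; dual luminescence; green/red ratio; MG132 control.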
a7 integrin act = activators of alpha7 integrin expression for muscular dystrophy | alpha7betagal myoblasts, beta-gal FDG fluorescence, 48 h | Potency, µM (doses to about 38.3 µM), for the others: at the top dose activation, hits mostly activators | 350,000 compounds, 0.064% hits | AID 624291;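 note: 100% = response of the positive control SU9516; nearly all actives have a fitted effect of over 60% in size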
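alpha7betagal+/- myoblasts (passage 13, 250/well) treated 48 h at 37C with compounds at 1:260 dilution of DMSO stock. Lysed, then beta-galactosidase activity read as FDG fluorescence (ex 480/em 540) after 30 min, with pre-read for autofluorescence.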
VP16 counter = counter-screen for ROR gamma inhibitors: Gal4-VP16 reporter | Drosophila S2 Gal4-VP16 UAS-luciferase, luminescence, 20 h | Potency, µM (highest dose often 53.6 µM), inactives show at the top dose activity, negative = inhibition, usual class: inhibitors | 310,000 compounds, 3.5% hits;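 note: Gal4-VP16 expression switched on by copper sulfate through the metallothionein promoter; % is set by controls: 0 for no effect and ±100 for the full control effect; nearly all actives have a fitted effect of over 50% in size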
RORgamma inh = blocks mouse ROR gamma transcriptional activity. 310,000 compounds, 5.4% hits. Drosophila S2 Gal4-RORgamma UAS-luciferase reporter, 20 h. Potency, µM (titrated, usually from 53.6 µM), without a hit: top-dose activity change, negative = inhibition, usual class: inhibitors. AID 2551; note: % is set by controls: 0 for no effect and ±100 for the full control effect; nearly all actives have a fitted effect of over 60% in size
Target sequence (P51450 whole entry, looked up, the tested form may be a part): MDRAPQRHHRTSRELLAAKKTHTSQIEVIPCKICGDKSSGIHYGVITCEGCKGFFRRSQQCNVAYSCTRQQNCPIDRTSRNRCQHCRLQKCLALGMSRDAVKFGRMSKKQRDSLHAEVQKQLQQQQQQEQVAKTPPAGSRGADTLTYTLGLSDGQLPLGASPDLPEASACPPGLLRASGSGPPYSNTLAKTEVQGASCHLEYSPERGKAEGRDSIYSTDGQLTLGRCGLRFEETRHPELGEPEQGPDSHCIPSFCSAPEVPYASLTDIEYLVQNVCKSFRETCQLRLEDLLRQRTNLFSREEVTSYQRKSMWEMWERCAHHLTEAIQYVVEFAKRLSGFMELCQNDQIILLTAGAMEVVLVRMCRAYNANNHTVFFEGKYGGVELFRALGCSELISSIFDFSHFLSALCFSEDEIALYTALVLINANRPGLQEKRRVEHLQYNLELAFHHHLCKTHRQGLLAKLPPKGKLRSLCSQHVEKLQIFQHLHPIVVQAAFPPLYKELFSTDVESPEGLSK
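In this cell-based reporter format, copper sulfate (700 uM final) drives Gal4–ROR gamma fusion expression from a metallothionein promoter in Drosophila Schneider cells; compounds preincubated 1 hr, reporter read after 20 hr at ambient temperature.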
Mito fusion yeast = mitochondrial division inhibition or fusion activation | S. cerevisiae fusion-defective mutant growth rescue, CellTiterGlo 48 h | Potency, µM (highest dose often 46.1 µM), inactives show top-dose growth rescue (activation), hits mostly activators | 320,000 compounds, 0.23% hits; note: % of control where 0% means no effect; nearly all actives have a fitted effect of over 45% in size
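Growth-rescue viability read-out: after 48 h at the non-permissive 37C in glycerol/ethanol YPEG, yeast mitochondrial fusion mutants are measured by CellTiterGlo luminescence; compounds (23 nl pinned per well) restoring growth score as division inhibitors or fusion activators.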
uPA generation = cell surface uPA generation inhibition; cell surface uPA generation assay, qHTS; Potency, µM (titrated, usually from 38.3 µM), without a hit: at the top dose activity change, negative = inhibition, most hits filed as inhibitors; 330,000 compounds, 0.31% hits; active = well fitted inhibition curve with a large enough effect; inconclusive = small, poorly fitted or top-dose-only effect; inactive = no such curve, though single readings can be large or run the other way; tested in mouse RAW 264.7 cells; note: % is set by controls: 0 for no effect and ±100 for the full control effect; nearly all actives have a fitted effect of over 55% in size
The depositor's hits bear a star; ? = inconclusive; · = no result shown; [ ] = remark or other dose. This is a sample that favours compounds with a hit; in the whole collection about 5.5% have one here. Unless noted, calls come from the whole dose curve; as a rule, active = well fitted curve in the direction sought with a large enough effect; inconclusive = small, poorly fitted or top-dose-only effect, or another doubt; inactive = no such curve, though single readings can be large; an effect the other way counts as inactive or inconclusive. Potency is the fitted concentration of half-maximal effect.

SMILES	Chronic BCR inh	a7 integrin act	VP16 counter	RORgamma inh	Mito fusion yeast	uPA generation
O=C(CSCc1nc2ccccc2[nH]1)N1CCN(c2cccc(Cl)c2)CC1	?	1%[7.66 µM]	?	11µM*	-5%	-2%
O=C(N/C(=C\c1ccc(Br)cc1)C(=O)N1CCOCC1)c1ccco1	1%	-35%	4%	0%	8%	-9%
Nc1ccccc1SCC1CSc2nc3ccccc3c(=O)n21 (centres undefined)	2%	0%	3%	?	3%	-18%
COc1ccc(OC)c(NC(=S)NCc2cccs2)c1	?	6%	?	14µM*	-1%	0%
O=C(NC(=S)N1CCCCCC1)c1cccc([N+](=O)[O-])c1	-2%	-29%	·	·	-9%	?
Cc1nc(NC(=O)C(Cl)Cl)sc1C(=O)N(C)C	-1%	7%	-1%	-24%	-3%	3%
Cc1cc(C)n2nc(SC(C)C(=O)N(C)C3CCCCC3)nc2n1 (centres undefined)	-1%	4%	·	·	·	0%
CCc1ccc(S(=O)(=O)Nc2cc3c(cc2C)n(C)c(=O)n3C)cc1	?	-71%	7.1µM*	?	-1%	?
CCOc1ccc(N(CC(=O)Nc2cccc(F)c2)S(=O)(=O)c2c(C)noc2C)cc1	?	-5%	-20%	-6%	4%	?
Cc1nc2ccccc2c(=O)n1-c1ccc(NC(=O)c2cccc([N+](=O)[O-])c2)cc1	11%	·	·	·	·	·
C=CCn1c(-c2cccc([N+](=O)[O-])c2)n[nH]c1=S	1%	-10%	8.9µM*	2.2µM*	2%	-4%
CCOC(=O)c1ccc(NC(=S)NCC(O)c2ccccc2)cc1 (centres undefined)	?	-22%	7%	4%	-4%	9%
Cc1ccc2cccc(NC(=S)NC(=O)c3ccccc3)c2n1	?	-6%	7.9µM*	1.8µM*	-6%	1%
Cc1cc(C)cc(-n2c(C)cc(/C=N/NC(=O)CN(c3c(C)cccc3C)S(C)(=O)=O)c2C)c1	1%	2%	-20%	13µM*	3%	-4%
CC(C)(C)OC(=O)NCC1CCC(C(=O)NC[C@H](CC(=O)O)c2ccc(Cl)cc2)CC1 (some centres undefined)	-4%	42%	3%	15%	-2%	-8%
O=C(NC(=S)Nc1cccnc1Cl)c1ccc(Cl)cc1	?	38%	?	8.9µM*	-3%	1%
O=C(NC(=S)Nc1ccccn1)c1ccco1	?	7%	?	13µM*	-6%	1%
Cc1cccc(-n2c(CNC(=O)Cc3ccccc3)n[nH]c2=S)c1	3%	1%	9%	-32%	10%	-2%
COc1ccccc1CNC(=O)CC1N=C2c3ccccc3N=C(SCC(=O)Nc3ccc(F)cc3)N2C1=O (centres undefined)	-3%	·	·	·	·	·
Cn1cccc1C(=O)N1CCC[C@@]2(CCN(c3ccccc3)C2)C1	·	·	39%	2%	·	·
O=C(N/N=C1\CCCCc2ccccc21)c1ccccn1	?	1%	22%	-16%	-2%	-3%
CC1(C)Cc2c(sc(NC(=O)c3ccc(C(=O)c4ccccc4)cc3)c2C(N)=O)C(C)(C)N1	?	-56%	13µM*	?	-8%	-2%
COc1ccc(Cc2nc(=S)[nH][nH]2)cc1Br	-9%	-7%	?	7.9µM*	1%	5%
C=CCOc1ccc2ccccc2c1CNn1cn[nH]c1=S	?	-8%	?	-23%[1.91 µM]	-11%	-2%
COc1ccc(C(=O)NC(=S)Nc2cc3oc4ccccc4c3cc2OC)cc1	-1%	-7%	8%	?	-1%	1%
C=CCNC(=S)N/N=C/c1ccc(OCc2ccccc2Cl)cc1	-15%	-12%	1.6µM*	0.79µM*	0%	·
CCOC(=O)C1(Cc2ccccc2)CCCN(CCO)C1 (centres undefined)	-7%	-16%	-4%	-6%	2%	4%
CSCC[C@H](NC(=O)OC(C)(C)C)C(=O)N/N=C/c1ccc2nccnc2c1	4%	0%	-9%	31%	-4%	8%
